Records with an inconclusive call do not appear. Where a call stands in place of a potency, no number is given. More than one record can exist for a structure, and the calls need not agree. The source made the active and inactive calls. The call rests on the fitted dose curve; in most records, active means well fitted cell-killing curve with a large enough effect in the repeat runs; inconclusive means weak or mixed curves, or effect the other way; inactive means no such curve, though single readings can be large or run the other way.
Assay: qHTS assay to identify small molecule agonists of the vitamin D receptor (VDR) signaling pathway - cell viability counter screen (AID 743224); further: nearly all actives have a fitted effect of over 50% in size
Settings: VDR-bla HEK293T viability, CellTiter-Glo luminescence, 16 h; series mostly up to 62.6 µM
Text: U.S. Tox21 Program National Center for Advancing Translational Sciences [NCATS] NIH Chemical Genomics Center [NCGC] U.S. Environmental Protection Agency [EPA] National Institutes of Environmental Health Sciences [NIEHS] National Toxicology Program [NTP] U.S. Food and Drug Administration [FDA] Tox21 Assay Overview: The vitamin D receptor (VDR), a member of nuclear hormone receptor superfamily, plays a critical role in calcium homeostasis and bone metabolism. It is also involved in cell differentiation and growth, and thrombogenicity. […] The cytotoxicity of the Tox21 compound library against the VDR-bla cell line was tested in parallel by measuring the cell viability using CellTiter-Glo assay (Promega, Madison, WI) in the same wells.
Tox21 Assay Protocol Summary: VDR-bla cells were dispensed at 2,000 cells/6 uL/well into black wall/clear-bottom 1536-well plates using a Multidrop Combi (Thermo Fisher Scientific, Waltham, MA) dispenser. After the assay plates were incubated at a 37C and 5% CO2 for 4 h, 23 nL of compounds dissolved in DMSO, positive controls or DMSO only was transferred to the assay plate by a Pintool station (Kalypsys, San Diego, CA). The plates were incubated at 37C and 5% CO2 for 16 h. After 1 uL of LiveBLAzerTM B/G FRET substrate was added using a Bioraptr Flying Reagent Dispenser (FRD) workstation (Beckman Coulter, Indianapolis, IN, USA), the plates were incubated at room temperature for 2 h, and fluorescence intensity was measured by an Envision plate reader (PerkinElmer, Shelton, CT). For cell viability readout that measures cytotoxicity, 3 ul/well of CellTiter-Glo reagent was added into the assay plates using a FRD. After 30 min incubation at room temperature, the luminescence intensity in the plates was measured using a ViewLux (PerkinElmer) plate reader.
Potency means the concentration at half of the fitted maximal effect.

Which Potency does the source give for C1CNCCN1 here?
The Potency was “inactive”.

With O=C1OC(c2ccc(O)cc2)(c2ccc(O)cc2)c2ccccc21 as the molecule, how does the Potency read?
Its Potency is 48.7 µM (active) and inactive.

Which Potency does the source give for C=CCOC(=O)CC(C)C here?
The Potency was “inactive”.

With COC(=O)c1ccc(O)cc1 as the molecule, how does the Potency read?
Its Potency is “inactive”.

With COCC(C)N (stereo not given) as the molecule, how does the Potency read?
Its Potency is “inactive”.

Which Potency does the source give for CC1(C)O[C@@H]2[C@@H](CO[C@@]3(COS(N)(=O)=O)OC(C)(C)O[C@@H]23)O1 here?
The Potency was “inactive”.

With CCCCOC(=O)CCCCCCCCC(=O)OCCCC as the molecule, how does the Potency read?
Its Potency is “inactive”.

Which Potency does the source give for CCCCC/C(C=O)=C\c1ccccc1 here?
Its Potency is “inactive”.

With CO[C@H]1C=CO[C@@]2(C)Oc3c(C)c(O)c4c(O)c(c(/C=N/N5CCN(C)CC5)c(O)c4c3C2=O)NC(=O)/C(C)=C\C=C[C@H](C)[C@H](O)[C@@H](C)[C@@H](O)[C@@H](C)[C@H](OC(C)=O)[C@@H]1C as the molecule, how does the Potency read?
Its Potency is “inactive”.

Which Potency does the source give for Nc1ccc(N=Nc2ccccc2)c(N)n1 here?
Its Potency is “inactive”.

For Nc1cccc(N)c1, which Potency is on record?
Its Potency is “inactive”.

Which Potency does the source give for CC1=NN(c2ccccc2)C(=O)C1 here?
The Potency was “inactive”.

Which Potency does the source give for NC(=O)c1ccc([N+](=O)[O-])cc1Cl here?
Its Potency is “inactive”.

Which Potency does the source give for CC(C)=CCC/C(C)=C/CO here?
Its Potency is “inactive”.

For O=C1CCCCCN1, which Potency is on record?
Its Potency is “inactive”.

Which Potency does the source give for CN(C)C=O here?
Its Potency is “inactive”.

Which Potency does the source give for N[C@@H](Cc1c[nH]c2ccc(O)cc12)C(=O)O here?
The Potency was “inactive”.

With O=c1c(-c2ccc(O)cc2)coc2cc(O)cc(O)c12 as the molecule, how does the Potency read?
Its Potency is “inactive”.

For CC(=O)/C=C/C1=C(C)CCCC1(C)C, which Potency is on record?
The Potency was “inactive”.

With COc1ccc(C(=O)c2ccccc2)c(O)c1 as the molecule, how does the Potency read?
Its Potency is “inactive”.

For COc1cc(O)c(C(=O)c2ccccc2)cc1S(=O)(=O)O, which Potency is on record?
The Potency was “inactive”.

With CC(=O)CCC(C)C as the molecule, how does the Potency read?
The Potency was “inactive”.

For C[C@]12CC[C@@H]3c4ccc(O)cc4C[C@@H](CCCCCCCCCS(=O)CCCC(F)(F)C(F)(F)F)[C@H]3[C@@H]1CC[C@@H]2O (stereo not given in full), which Potency is on record?
The Potency was “inactive”.

For Cc1cccc(Nc2cc(Cl)nc(SCC(=O)O)n2)c1C, which Potency is on record?
Its Potency is “inactive”.

For Oc1cccc(O)c1, which Potency is on record?
Its Potency is “inactive”.

With COC1=CC(=O)C[C@@H](C)[C@]12Oc1c(Cl)c(OC)cc(OC)c1C2=O as the molecule, how does the Potency read?
Its Potency is “inactive”.

For NCCNc1cccc2ccccc12, which Potency is on record?
Its Potency is “inactive”.

Which Potency does the source give for C#C[C@]1(O)CC[C@H]2[C@@H]3CCc4cc(O)ccc4[C@H]3CC[C@@]21C here?
The Potency was “inactive”.

For O=C(OCc1ccccc1)c1ccccc1, which Potency is on record?
The Potency was “inactive”.

With C/C=C/c1ccc(O)c(OC)c1 as the molecule, how does the Potency read?
Its Potency is “inactive”.

Which Potency does the source give for CC(=O)Oc1ccccc1C(=O)O here?
The Potency was “inactive”.

With CCCCOCCOCCOC(C)=O as the molecule, how does the Potency read?
Its Potency is “inactive”.

For CN(C)Cc1cc(CN(C)C)c(O)c(CN(C)C)c1, which Potency is on record?
The Potency was “inactive”.

With OCCCc1ccccc1 as the molecule, how does the Potency read?
The Potency was “inactive”.

For COC(=O)c1ccc(C=O)cc1, which Potency is on record?
The Potency was “inactive”.

Which Potency does the source give for COc1ccccc1O here?
The Potency was “inactive”.

Which Potency does the source give for CC(C)(C)CC(C)(C)c1ccc(O)c(-n2nc3ccccc3n2)c1 here?
The Potency was “inactive”.

For Cc1ccc(O)c(-n2nc3ccccc3n2)c1, which Potency is on record?
Its Potency is “inactive”.

For O=C(O)Cc1cccc2ccccc12, which Potency is on record?
Its Potency is “inactive”.

With CCCCCCCCCCCCCCCCCC(=O)OCC(O)CO (stereo not given) as the molecule, how does the Potency read?
The Potency was “inactive”.

Source: PubChem BioAssay (Tox21)
